High-throughput results (PubChem BioAssay)
Only some compounds are listed: those with a hit (about 3.3% of all), similar ones and a draw of the others.
Efflux pump mplx = inhibitors of Candida efflux pumps in yeast, primary screen, S. cerevisiae, Nile Red, multiplex; S. cerevisiae Candida pump triplex; inhibition, % at 10 µM; 0.44% of 330,000 active;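 active means plate passing quality check with inhibition over a set limit, or well fluorescence over plate mean plus 4 SD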;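 further: Nile Red retained in pooled yeast measured as flow cytometry median fluorescence; 0% = buffer negative control and 100% = Enniatin B positive control; higher means more Nile Red kept so more efflux inhibition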
Cardio protect = cardioprotection against H2O2-induced cell death, primary screen, uHTS, H9c2 cells, ATPLite luminescence. H9c2 cardiomyocytes, H2O2 injury protection, 2 h. protection from H2O2 cell death, % at 20 µM. 0.63% of 360,000 active. AID 588492, 2011;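 active means compounds giving at least 50% protection of heart cells from peroxide-induced death in the single-dose screen, raw or plate-pattern-corrected value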;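 further: 0% = DMSO wells with peroxide and 100% = DMSO wells without peroxide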
PHOSPHO1 inh = PubChem AID 1565. Phosphoethanolamine/phosphocholine phosphatase (Homo sapiens), Q8TCT1. recombinant PHOSPHO1, absorbance phosphatase assay. inhibition, % at 13.3 µM. 1.1% of 290,000 active; in the data active means inhibition above about 60%
Cl transport mod = KCC2 cotransporter modulators, thallium flux, primary screen, cell-based, HEK293 KCC2, FluoZin-2 fluorescence, MLSMR. B-score of Tl+ flux slope (higher = more flux/activation; lower = inhibition) at 10 µM. AID 1456, 2008. KCC2 cells, thallium flux FluoZin-2 fluorescence. 2.2% of 190,000 active. Solute carrier family 12 member 5 (Homo sapiens), Q9H2X9;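 active means thallium flux slope and its plate-corrected score both differing from the plate sample mean at a set confidence after two filtering rounds, in either direction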;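 further: slope of fluorescence scaled to starting intensity during 10 to 20 s after thallium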
Target sequence (Q9H2X9 whole entry, looked up): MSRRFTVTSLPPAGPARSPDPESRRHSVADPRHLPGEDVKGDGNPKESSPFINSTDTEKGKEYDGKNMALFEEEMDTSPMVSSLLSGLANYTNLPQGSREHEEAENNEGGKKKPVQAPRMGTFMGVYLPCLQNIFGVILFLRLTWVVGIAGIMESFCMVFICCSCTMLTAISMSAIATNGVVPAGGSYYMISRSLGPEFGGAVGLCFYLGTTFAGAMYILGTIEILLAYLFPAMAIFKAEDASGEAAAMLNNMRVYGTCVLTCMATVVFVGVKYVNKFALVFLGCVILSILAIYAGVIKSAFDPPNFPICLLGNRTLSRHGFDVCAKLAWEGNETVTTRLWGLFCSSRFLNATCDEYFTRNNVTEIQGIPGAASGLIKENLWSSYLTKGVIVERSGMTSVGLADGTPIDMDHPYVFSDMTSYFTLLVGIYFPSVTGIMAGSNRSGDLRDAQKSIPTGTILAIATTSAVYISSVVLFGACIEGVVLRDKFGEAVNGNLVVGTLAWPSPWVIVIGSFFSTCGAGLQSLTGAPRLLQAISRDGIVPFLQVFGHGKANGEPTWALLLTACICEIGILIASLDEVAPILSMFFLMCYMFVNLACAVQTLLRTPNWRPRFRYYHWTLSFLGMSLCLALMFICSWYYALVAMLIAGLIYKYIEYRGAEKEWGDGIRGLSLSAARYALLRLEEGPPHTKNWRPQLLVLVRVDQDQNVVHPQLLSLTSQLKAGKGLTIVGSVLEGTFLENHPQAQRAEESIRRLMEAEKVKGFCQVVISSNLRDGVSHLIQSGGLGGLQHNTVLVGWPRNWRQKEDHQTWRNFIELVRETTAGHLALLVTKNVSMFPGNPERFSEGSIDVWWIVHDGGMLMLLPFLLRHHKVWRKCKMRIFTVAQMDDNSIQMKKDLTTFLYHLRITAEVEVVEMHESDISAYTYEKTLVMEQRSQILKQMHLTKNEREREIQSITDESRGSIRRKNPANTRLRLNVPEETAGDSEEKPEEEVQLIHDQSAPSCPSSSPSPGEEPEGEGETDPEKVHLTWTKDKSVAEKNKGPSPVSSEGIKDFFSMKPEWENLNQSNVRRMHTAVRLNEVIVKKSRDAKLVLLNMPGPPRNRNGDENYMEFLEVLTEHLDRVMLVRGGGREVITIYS
Calb FLC = C. albicans growth inhibition with fluconazole, primary screen, CaCi-2 strain, Alamar Blue fluorescence. AID 1979, 2009. 0.57% of 300,000 active. C. albicans CaCi-2 (fluconazole-resistant clinical isolate) + fluconazole, 48 h. growth inhibition, % (test concentration not listed);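 active means growth inhibition above about 58% in most replicates, limit read from the data, passing the limit was not always enough; inconclusive means exactly half the replicates above a set limit; inactive means most replicates below a set limit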;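 further: all wells also contain fluconazole at 8 µg/ml as a sub-toxic cotreatment; 0% = median of DMSO wells and 100% = median of geldanamycin control wells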
Yeast cmpd fluor = flagged as fluorescent in efflux inhibitor counter-screen; AID 588517; 4% of 1,700 active; shares compounds with Efflux pump mplx; fluorescence ratio to DMSO, % at 10 µM; S. cerevisiae AD/pABC3, compound fluorescence, flow cytometry;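 active means fluorescence ratio to DMSO above its plate's cutoff, the plate mean ratio plus 5 SD, cut at about 210% in these data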;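 further: unstained yeast with no Nile Red so the signal is compound autofluorescence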
Mdr1 pump inh = inhibitors of Candida albicans Mdr1 efflux, confirmation, flow cytometry, singleplex, Cherry Pick1 set. shares compounds with Efflux pump mplx. S. cerevisiae AD/CaMDR1, Nile Red efflux. inhibition, % at 10 µM. 1% of 1,700 active. AID 588518, 2011; in the data active means inhibition above about 26%;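 further: 0% = DMSO vehicle and 100% = reference inhibitor; higher means more Nile Red retained so more efflux inhibition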
CaCdr2 efflux inh = inhibitors of Candida albicans Cdr2 efflux pump, confirmation, S. cerevisiae AD/CaCDR2, flow cytometry, cherry pick 1, singleplex; shares compounds with Efflux pump mplx; 4% of 1,700 active; Nile Red retention; AID 588520, 2011; Nile Red retention ratio vs DMSO, % at 10 µM; in the data active means Nile Red retention ratio vs DMSO above about 190%;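 further: higher ratio means more blocking of Cdr2 efflux of the dye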
CaCdr1 efflux inh = inhibitors of Candida albicans Cdr1 efflux pump, confirmation, S. cerevisiae AD/CaCDR1, flow cytometry, cherry pick 1, singleplex. shares compounds with Efflux pump mplx. Nile Red efflux. inhibition, % at 10 µM. 1% of 1,700 active;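 active means inhibition above the screen-wide mean plus twice its standard deviation, cut at about 32% in these data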
* = called active by the depositor; i = inactive; ? = inconclusive; / = no result shown; + = active, no number.

SMILES | Efflux pump mplx | Cardio protect | PHOSPHO1 inh | Cl transport mod | Calb FLC | Yeast cmpd fluor | Mdr1 pump inh | CaCdr2 efflux inh | CaCdr1 efflux inh
CC(Oc1ccccc1)C(=O)N(CCC1=CCCCC1)c1c(N)n(Cc2ccccc2)c(=O)[nH]c1=O (centres undefined) | 6.2* | 20 | -17 | / | 31 | 92 | 0 | 109 | 0
Cc1cc(C)cc(N(C(=O)Cn2nnc(-c3ccccc3)n2)C(C(=O)NC2CCCCC2)c2ccccn2)c1 (centres undefined) | 6.4* | -5 | -4 | 0.024 | 6 | 105 | 0 | 101 | 0
O=c1[nH]c(S)c(/C=C2\C=Nc3ccccc32)s1 | 0.5* | 15 | -17 | 2.3 | 24 | 84 | 0 | 97 | 0
COC(=O)c1nn(-c2ccccc2)nc1-c1nn(-c2ccccc2)nc1C(=O)OC | 0.4* | -5 | -5 | 0.15 | -2 | 101 | 0 | 98 | 0
CCCCN1C(N)=NC[C@H]1Cc1ccc(O)cc1 | 0 | 8 | -26 | -0.97 | 14 | 99 | 0 | 101 | 0
C[C@@H]1CC[C@H](Cc2ccc(-n3cccc3)cc2)N1C(=O)OC(C)(C)C | / | -21 | / | / | / | / | / | / | /
CCN(CC)c1ccc(/C=C/c2cc(-c3ccccc3)c3ccccc3n2)cc1 | 1.9* | -17 | 47 | i | 6 | 125 | 1 | 142 | 1
CCN1CCN(Cc2c(O)ccc3c2O/C(=C\C=C\c2ccccc2OC)C3=O)CC1 | 24* | 8 | -11 | i | -9 | 108 | 0 | 94 | 0
CCSc1cc(N2CCCC2)nc(-c2ccccc2Cl)n1 | 0 | -2 | 2 | -0.77 | -16 | 106 | 0 | 96 | 0
Cc1ccc(Nc2nc(Oc3ccc(OCc4ccccc4)nn3)nc(N3CCOCC3)n2)cc1 | 0.7* | 11 | 38 | / | 4 | 108 | 0 | 110 | 0
CCN1CCN(C(=O)CN2C(=O)COc3ccc(C)cc32)CC1 | 0 | -1 | 32 | / | -13 | / | / | / | /
Cn1cccc1Cc1nnc(SCC(=O)Nc2ccccc2)n1-c1ccc(F)cc1 | 0 | 12 | 5 | 1.2 | 1 | 101 | 0 | 104 | 0
CCN(CC(=O)Nc1ccc(OC)cc1)C(=O)Cc1cccs1 | 0 | 0 | / | / | -3 | / | / | / | /
O=C(CSc1nc2nc3c(cc2c(=O)n1-c1ccccc1)CCCC3)Nc1cccc2ccccc12 | 1.1* | -4 | -6 | -0.59 | 21 | 95 | 0 | 142 | 0
O=C(NN1CCOCC1)c1cccc(Cl)c1 | 0 | 2 | 28 | / | 2 | / | / | / | /
Cc1ccsc1/C=N\NC(=O)c1n[nH]c2c1CCC2 | 11* | -9 | -12 | -1.2 | -14 | 87 | 0 | 94 | 0
O=C(NN1C(=O)C2C3c4ccccc4C(c4ccccc43)C2C1=O)c1ccc(Cl)cc1 (centres undefined) | 8.9* | -6 | -55 | 0.8 | ? | 103 | 0 | 98 | 0
O=C(c1ccoc1)N1CCC2(CC1)Oc1ccc(F)cc1C(=O)C21CC(c2ccc(Cl)cc2)=NO1 (centres undefined) | 5.5* | -2 | 22 | 0.013 | 38 | 107 | 7 | 110 | 53*
Cc1cc(C)n2nc(CC(=O)NNC(=O)c3ccccc3Cl)nc2n1 | 0 | -5 | 18 | / | -6 | / | / | / | /
COc1ccc(NC(=O)CN(C)C(=O)/C=C/c2cn(-c3ccccc3)nc2-c2ccc(C)cc2)cc1 | 0.5* | 8 | / | / | 0 | 91 | 0 | 112 | 0
Cc1ccc(-c2nc(S(=O)(=O)c3ccc(C)cc3)c(SCC(N)=O)o2)cc1 | 0 | -2 | 9 | / | 1 | / | / | / | /
CCCSc1cc(N2CCCC2)nc(-c2ccccc2)n1 | 0 | -18 | 38 | 1.4 | 6 | + | 1 | 127 | 0
CC1(C(=O)Nc2ccc3c(c2)OCO3)CCN1Cc1csc2ccccc12 (centres undefined) | / | 0 | / | / | / | / | / | / | /
CCOc1ccc(CNC(=O)NS(=O)(=O)c2ccc(OC)cc2)cc1 | 5.9* | -1 | -2 | 0.45 | 1 | 98 | 0 | 107 | 0
COC(=O)c1cc(OC)c(OC)cc1NC(=S)N1CCN(C)CC1 | 0 | 0 | 31 | / | -11 | / | / | / | /
SMILES | Efflux pump mplx | Cardio protect | PHOSPHO1 inh | Cl transport mod | Calb FLC | Yeast cmpd fluor | Mdr1 pump inh | CaCdr2 efflux inh | CaCdr1 efflux inh
O=S(=O)(Cc1ccccc1)C1CCCCC1O (centres undefined) | 0 | -9 | 17 | -0.45 | -2 | / | / | / | /
O=C(N[C@H]1C/C=C\C[C@H](CC(=O)N(CCO)Cc2ccccc2)C(=O)NC[C@H](c2ccccc2)OC1=O)OCC1c2ccccc2-c2ccccc21 | 0 | -16 | / | / | / | / | / | / | /
COCO/C=C(\NC(C)=O)c1ccccc1 | 1.0* | 8 | / | / | / | 115 | 0 | 104 | 0
Cc1nn(C)cc1/C=N\NC(=O)c1csc2c1CCCC2 | 7.4* | -2 | 9 | / | -10 | 109 | 0 | 106 | 0
CC(=O)Nc1ccccc1NC(=O)C/C(C)=N/NC(=O)C(=O)N1CCCCC1 | 0 | 2 | 23 | / | -3 | / | / | / | /
CC(C)c1ccc(/C=c2\sc3nc(-c4ccncc4)nn3c2=O)cc1 | 0 | -19 | 47 | / | -12 | 105 | 0 | 108 | 0
CC(C)CCOc1ccc(C(=O)N2CCN(c3ncccn3)CC2)cc1 | 3.5* | 1 | -2 | / | 0 | 106 | 0 | 102 | 0
Cc1nn(Cc2cccc(C(=O)NC34CC5CC(CC(C5)C3)C4)c2)c(C)c1Br | 0.3* | -11 | -16 | 0.86 | 0 | 108 | 0 | 102 | 0
COc1cc(C(C)=O)ccc1OCC(=O)Nc1ccc(Cl)c(S(=O)(=O)N2CCOCC2)c1 | 1.0* | -2 | / | / | / | 97 | 0 | 94 | 0
COc1cccc(C(C(=O)NC(C)(C)C)N(C(=O)CCC(=O)Nc2cc(C)on2)C(C)C)c1OC (centres undefined) | 0 | -9 | -13 | 0.66 | -12 | 112 | 0 | 106 | 0
C=CCS/C(N)=N\N=C\c1c(O)ccc2ccccc12 | 0 | -12 | 8 | 0.62 | 11 | / | / | / | /
CC(=O)Nc1ccc(-c2cn3cc(C)ccc3n2)cc1 | 6.5* | -9 | 3 | -0.44 | 1 | 99 | 0 | 89 | 0
O=C(C[C@H]1C/C=C\CCC(=O)OC[C@H]2CCCN2C1=O)NCCO | 0 | 6 | / | / | / | / | / | / | /
O=C(COC(=O)c1ccc(Br)cc1)NCCN1C(=O)CSC1=O | 0 | -4 | 33 | / | -8 | 112 | 0 | 99 | 0
COC(=O)[C@]1(C)N[C@H](CN(C)S(=O)(=O)c2ccc(-c3ccccc3)cc2)[C@@H]2C(=O)N(C)C(=O)[C@@H]21 | 0 | -6 | / | / | / | / | / | / | /
